Data taken from PubChem BioAssay (NCI).
About 79,000 compounds went through this panel and 15% of them were active in at least one assay; those are over-represented in the sample as a whole. Calls of active or inactive are those of the source. Cut-off read from the data, not from the text of the source: active = growth inhibition above about 70%; inactive = the rest. Where a SMILES comes first, the peptide text is derived from it. [ ]: non-standard residue; d: D form. The star is where a group is joined. pGlu = O=C1CC[CH](C(=O)O)N1; Cbz = O=C(OCc1ccccc1)*

Assays:
[1] = NCI Yeast Anticancer Drug Screen. Data for the rad50 strain (AID 155);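 note: 0% = growth of vehicle-only cultures of the same strain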; details: S. cerevisiae rad50 strain growth inhibition; at 50.0 µM; hits give high values
In short: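 Relative growth inhibition (compound vs vehicle) was measured in yeast with a defined repair-gene alteration.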

[2] = NCI Yeast Anticancer Drug Screen. Data for the mec2-1 strain (AID 157); details: S. cerevisiae mec2-1 strain, at 50.0 µM, hits give high values
In short: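 Strain: mec2-1 (DNA repair/cell cycle alteration). Compound exposure, then growth measured; inhibition expressed relative to vehicle.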

[3] = NCI Yeast Anticancer Drug Screen. Data for the sgs1 mgt1 strain (AID 161);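 note: 0% = growth of cultures given vehicle only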; details: S. cerevisiae sgs1 mgt1 strain, at 50.0 µM, hits give high values
In short: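 Genetically altered yeast, compound exposure, growth inhibition relative to vehicle.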

[4] = NCI Yeast Anticancer Drug Screen. Data for the cln2 rad14 strain (AID 165);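 note: 0% = growth equal to vehicle treated cultures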; details: S. cerevisiae cln2 rad14 strain, at 50.0 µM, hits give high values
In short: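 Compounds are applied to the cln2 rad14 yeast strain, and growth is then compared with that of vehicle-treated cultures to give inhibition.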

[5] = NCI Yeast Anticancer Drug Screen. Data for the bub3 strain (AID 167); details: S. cerevisiae bub3 mutant strain, at 50.0 µM, hits give high values
In short: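 Screening used yeast with an engineered genetic alteration affecting cell cycle control. Compound-exposed cultures were compared with vehicle cultures, and reduced growth was taken as inhibition.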

[6] = NCI Yeast Anticancer Drug Screen. Data for the mlh1 rad18 strain (AID 175); details: S. cerevisiae mlh1 rad18 strain growth inhibition; at 50.0 µM; hits give high values
In short: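 Read-out is yeast growth inhibition, calculated against vehicle-only controls. The compound was applied to a strain engineered with DNA damage repair alterations.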

Measured: growth inhibition

c1cc2c3c(cccc3c1)N1C(=N2)Sc2nc3ccccc3nc21
inactive: [1] 3.15% | [2] 13.5% | [3] -9.8% | [4] -5.2% | [5] 13.6% | [6] -3%

CCN(CC)CCC1(C(N)=O)Cc2ccccc2N(CC)c2ccccc21 (stereo not drawn)
inactive: [1] 13.6% | [2] 10.6% | [3] 8.7% | [4] -2.6% | [5] 6.4% | [6] 1.85%

Cc1ccc(/C=C/C(=N/Nc2ccccc2)C(C)CN(C)C)cc1 (stereo not drawn)
inactive: [1] -3.2% | [2] -10.1% | [3] -3.25% | [4] -15.3% | [5] -1.35% | [6] -5%

O=C1c2ccccc2-c2cccc(I)c21
inactive: [1] 15.6% | [2] -8.7% | [3] -5.55% | [4] 6.95% | [5] 0.1% | [6] -7.4%

Cc1cc(NS(=O)(=O)c2ccc(Nc3c4ccccc4nc4c(C(=O)NCCN(C)C)cccc34)cc2)no1
inactive: [1] -37.8% | [2] 3.4% | [3] -41.5% | [4] 11.9% | [5] -22.7% | [6] -14.6%

O=c1[nH]c(=O)c2c(Cl)cccc2[nH]1
inactive: [1] 7.2% | [2] 9.9% | [3] 5.35% | [4] -22% | [5] -2.7% | [6] -4.1%

CC(NC(=O)C(Cc1cnc[nH]1)NC(=O)C1CCC(=O)N1)C(N)=O (stereo not drawn) ([pGlu]-His-Ala-NH2; configuration not given here)
inactive: [1] -15.4% | [2] -75% | [3] -17.3% | [4] -21.8% | [5] -12.7% | [6] -25.9%

C[N+](C)(C)C12CCCCCC1SC2 (stereo not drawn)
inactive: [1] 15.6% | [2] 6.7% | [3] 9.55% | [4] -26.6% | [5] -16.1% | [6] 5.1%

Nc1nc(N)c(N=Nc2ccc([N+](=O)[O-])cc2)c(=O)[nH]1
inactive: [1] -0.9% | [2] -16.9% | [3] -12% | [4] 9% | [5] 0.7% | [6] -3.9%

O=C1NC2NC(=O)NC2N1 (stereo not drawn)
inactive: [1] 6.6% | [2] -27.1% | [3] -3% | [4] -9.6% | [5] -2.05% | [6] 10.2%

CCOC(=O)C1=C(c2ccccc2)NC(c2ccccc2)=C(C(=O)OCC)c2c1c(=O)cc[nH]c2=O
inactive: [1] -19.6% | [2] 1.45% | [3] 18.1% | [4] 18.2% | [5] -9.9% | [6] 2.35%

COc1ccc(/C=C(\C2=NC(=O)CS2)c2nc3ccccc3[nH]2)cc1
inactive: [1] -0.35% | [2] -4.2% | [3] -20.1% | [4] -3.9% | [5] -20.4% | [6] -24.9%

CC(=O)Nc1ccccc1N
inactive: [1] 15.4% | [2] 14.9% | [3] -2.85% | [4] 4.6% | [5] -14.3% | [6] 14.5%

Cc1ccc(NC(=O)COc2ccccc2)c(C)c1
inactive: [1] 4.35% | [2] 19.9% | [3] 15.9% | [4] -4.25% | [5] 28.3% | [6] 28.4%

Cc1cc(=O)[nH]c2c(C)cc(Cl)cc12
inactive: [1] 9.95% | [2] -5.25% | [3] 14.9% | [4] 17.1% | [5] -18.4% | [6] 1.65%

CCOCCOC(=O)C1CCC(=O)N1CN(C(C)=O)c1cc(OC)ccc1OC (stereo not drawn)
inactive: [1] -17.9% | [2] -3.6% | [3] -30.9% | [4] 6.1% | [5] -0.5% | [6] -39.5%

Cc1c([N+](=O)[O-])ccc2c(NCCCN(C)C)ccnc12
inactive: [1] -2.5% | [2] -5.65% | [3] -5.35% | [4] -6.4% | [5] -14.3% | [6] -36.4%

CCOc1ncnc2ccc(Cl)c(I)c12
inactive: [1] 12.2% | [2] 0.55% | [3] 24.6% | [4] 10.2% | [5] 35.9% | [6] 16.7%

Cc1ccc2c(CC(=O)O)cc(=O)oc2c1
inactive: [1] 7.35% | [2] -6.35% | [3] -7.95% | [4] 0.9% | [5] -0.3% | [6] -9.35%

CC(C)=C/C(C)=N/NC(N)=O
inactive: [1] 7.9% | [2] -4.55% | [3] -24.3% | [4] -19.1% | [5] -19.8% | [6] -32.2%

CCCn1c(C)nc2cc(C)cc(N)c21
inactive: [1] 19.2% | [2] 20.4% | [3] 11% | [4] -17.4% | [5] -1.15% | [6] 1.7%

Nc1ccc2ccccc2c1C(=O)c1ccccc1
inactive: [1] 0.95% | [2] -1.55% | [3] -15.2% | [4] 37.1% | [5] -23.6% | [6] -5.75%

Cc1nc(N)[nH]c(=O)c1N
inactive: [1] 13.9% | [2] 3.4% | [3] 8.25% | [4] 11.8% | [5] -7.8% | [6] 8.6%

COC1N(C2C=CC(CO)O2)C(=O)NC(=O)C1(C)Br (stereo not drawn)
inactive: [1] -4.8% | [2] -18.1% | [3] 2.8% | [4] 2.75% | [5] -17.8% | [6] 15.8%

O=C1NC2c3ccccc3CCC12 (stereo not drawn)
inactive: [1] -1.55% | [2] -5.45% | [3] -1.5% | [4] -71.8% | [5] 8.65% | [6] -4.5%

COc1ccc2c(c1)CCc1nc(N)nc(N)c1-2
inactive: [1] -3.9% | [2] 4.1% | [3] -14.2% | [4] -40.5% | [5] -16.1% | [6] 11.8%

FC(F)(c1nnnn1Cc1ccccc1)C(F)(F)C(F)(F)C(F)(F)C(F)(F)C(F)(F)C(F)(F)C(F)(F)c1nnnn1Cc1ccccc1
inactive: [1] 10.2% | [2] 13.7% | [3] -11.7% | [4] -2.65% | [5] 7.95% | [6] 19.3%

CC1=CC(=O)CC2(C)CCC(C(C)CC(=O)CC(C)C)CC12 (stereo not drawn)
active: [1] 88.8% | [2] 91.3% | [3] 91% | [4] 91.3% | [5] 88.8% | [6] 91.5%

CCC1(O)C(=O)Nc2ccccc2C1=O (stereo not drawn)
inactive: [1] -3% | [2] -22.8% | [3] -17.3% | [4] -13.6% | [5] -23.1% | [6] -5.85%

CCC(=O)Oc1c(C(C)C)cccc1C(C)(C)C
inactive: [1] -22% | [2] -31.6% | [3] -19.7% | [4] -8% | [5] -31.4% | [6] -14.8%

O=Cc1c(CO)cc(O)c(O)c1O
inactive: [1] -12.4% | [2] -0.1% | [3] 16.1% | [4] -30.6% | [5] 2.9% | [6] 6.55%

CCN(CC)c1ccc(-c2c3ccccc3nc3ccccc23)cc1
inactive: [1] -5.05% | [2] -7.75% | [3] 7.45% | [4] -12.4% | [5] -17.1% | [6] -3.5%

O=C(CCl)Nc1cc(C(F)(F)F)ccc1Cl
inactive: [1] -0.15% | [2] 1.75% | [3] 18.1% | [4] 4.85% | [5] 23.9% | [6] 1.15%

CCOC(=O)/C(C#N)=C/NCC1CC1
inactive: [1] -21.8% | [2] -33.5% | [3] 1.6% | [4] 10.6% | [5] -33.2% | [6] -22.6%

CCCCCCCOC(C)=O
inactive: [1] 14.8% | [2] -11.8% | [3] 11.3% | [4] -16.2% | [5] -3% | [6] 21.6%

CCCC(NC(=O)CN)C(=O)O (stereo not drawn)
inactive: [1] 14.8% | [2] 19.1% | [3] 2% | [4] -50% | [5] -29.4% | [6] 6.5%

COC(=O)C(CO)NC(=O)C(CO)NC(=O)OCc1ccccc1 (stereo not drawn) (Cbz-Ser-Ser-OMe; configuration not given here)
inactive: [1] -9.8% | [2] 3.7% | [3] -0.25% | [4] 7.4% | [5] -10% | [6] -16.4%

CCOC(=O)C1C=CC(C)N(C(=O)OCC)N1C(=O)OCC (stereo not drawn)
inactive: [1] 0.35% | [2] 2.45% | [3] 7.5% | [4] -2.3% | [5] 49.9% | [6] -13.7%
